Laboratory results from PubChem BioAssay AID489036 (National Center for Advancing Translational Sciences (NCATS), 2010).
Results filed as inconclusive are left out. Unmarked numbers belong to inactive results. The source made the active and inactive calls. The call rests on the fitted dose curve; in most records, active means well fitted inhibition curve with a large enough effect; inconclusive means small, poorly fitted or top-dose-only effect, or effect the other way; inactive means flat fitted curve, though single readings scatter.

test: VP16 selectivity assay for inhibitors of ROR gamma transcriptional activity; settings: Drosophila Schneider Gal4-VP16 UAS-luciferase reporter, 20 h; series mostly up to 92.2 µM; activity change, negative = inhibition: at the top concentration
From the text: NIH Molecular Libraries Probe Production Network [MLPCN] NIH Chemical Genomics Center [NCGC] MLPCN Grant: R03 DA026211-01 Assay Provider: Dan Littman, New York University Assay Overview: The retinoic acid-related orphan receptor (ROR) gamma is a transcription factor that has a central role in the differentiation of Th17 cells, a subset of T helper cells that secrete the inflammatory cytokines IL-17, IL-17F, and IL-22. Th17 cells have been implicated in graft versus host disease, autoimmune disease and asthma. ROR gamma is induced in naive T helper cells in the presence of TGF-beta combined with IL-6, IL-21, or IL-23, and thereafter directs the expression of the Th17 lineage cytokines. To identify nonspecific inhibitors, a Drosophila Schneider cell line was stably transfected with two vectors: a gene expressing a fusion of the Gal4 DNA binding domain and VP16 transactivation domain under the control of the metallothionine promoter and a Photinus luciferase reporter regulated by the Gal4 binding site enhancer, UAS. […] Small molecule inhibitors that inhibit components common to the RORgt and VP16 assays, such as the Gal4 DNA binding domain or the UAS luciferase reporter, will be active in both assays and thus scored as nonspecific.
Assay Protocol Summary: For screening, 600 cells in 4 uL/well were dispensed into white solid 1536-well plates (Grenier) using a solenoid-based dispenser. Following transfer of 23 nL compound or DMSO vehicle by a pin tool, the plates were incubated 1 hr at ambient temperature, and 1 uL/well copper sulfate (700 uM final concentration) was added. The plates were centrifuged 15 s at 1000 RPM and incubated 20 hr at ambient temperature. After addition of 1.5 uL Photinus luciferase detection reagent, the plates were incubated 10 min at ambient temperature and then read by an ViewLux (Perkin Elmer) to detect luminescence.

| Compound | Potency | activity change, negative = inhibition |
| --- | --- | --- |
| COc1cc(C)nc(-n2nc(C)cc2OC)n1 | 14.4 µM (active) | – |
| O=C(/C=C/c1ccc(S(=O)(=O)N2CCOCC2)cc1)NC(=S)Nc1ccc(N2CCOCC2)cc1 | 20.4 µM (active) | – |
| COCC1CCCN(C(=O)CC(c2ccc3c(c2)OCO3)c2c(O)cc(OC)cc2OC)C1 (stereo not given) | – | -15.9% |
| COc1cc(O)c(C(CC(=O)N2CCCCC2)c2ccc(C)cc2)c(OC)c1 (stereo not given) | – | -1.68% |
| COc1ccc(-c2c[n+]3c(n2-c2ccc(C)cc2)CCCCC3)cc1 | 5.12 µM (active) | – |
| COc1cc(O)c(C(CC(=O)N2CCCC(C)C2)c2ccc(C(C)C)cc2)c(OC)c1 (stereo not given) | 25.7 µM (active) | – |
| Cc1cc(C)nc(-n2nc(C)cc2NC(=O)CNC(C)c2ccccc2)n1 (stereo not given) | 18.2 µM (active) | – |
| COc1ccc(C(CC(=O)N2CCCC(C)C2)c2ccc3c(c2)OCO3)c(O)c1 (stereo not given) | – | -16.5% |
| COc1cc(O)c(C(CC(=O)N2CCC(c3ccccc3)CC2)c2ccc(OC)c(OC)c2)c(OC)c1 (stereo not given) | – | -1.5% |
| CC1CCCN(C(=O)CC(c2ccc3c(c2)OCO3)c2c(O)cccc2Cl)C1 (stereo not given) | 40.7 µM (active) | – |
| CC(C)(C)c1ccc(-c2noc(CCC(=O)Nc3cccnc3)n2)cc1 | 2.04 µM (active) | – |
| COc1ccccc1CNC(=O)[C@@H](NC(=O)C1CCN(C(=O)[C@@H]2CCCN2C(=O)OC(C)(C)C)CC1)C(C)C | – | 6.66% |
| COc1ccc(C(CC(=O)N2CCCC(C)C2)c2c(O)cc(OC)cc2OC)c(OC)c1 (stereo not given) | – | 3.14% |
| CC1=C(\C=C/C(C)=C/C=C\C(C)=C\C(=O)O)C(C)(C)CCC1 | 8.48 µM (active) | – |
| COc1cc(O)c(C(CC(=O)N2CCC[C@H](C)C2)c2ccc3c(c2)OCO3)c(OC)c1 (stereo not given in full) | inactive | – |
| O=C(NC(=S)Nc1nc(-c2ccccc2)cs1)c1cccnc1 | 25.7 µM (active) | – |
| COc1cc(O)c(C(CC(=O)N2CCCC(C(=O)c3ccccc3)C2)c2ccc3c(c2)OCO3)c(OC)c1 (stereo not given) | – | 4.06% |
| COc1cc(O)c(C(CC(=O)N2CCC(Cc3ccccc3)CC2)c2ccc(OC)c(OC)c2)c(OC)c1 (stereo not given) | – | -5.36% |
| Cc1ccc(OCCCC(=O)Nc2nc3ccccc3[nH]2)cc1 | 18.2 µM (active) | – |
| CCOc1ccc(O)c(C(CC(=O)N2CCCC(C)C2)c2ccc3c(c2)OCO3)c1 (stereo not given) | – | -27.7% |

| Compound | Potency | activity change, negative = inhibition |
| --- | --- | --- |
| COc1cc(O)c(C(CC(=O)N2CCCC(CN3CCCCC3)C2)c2ccc3c(c2)OCO3)c(OC)c1 (stereo not given) | – | -3.73% |
| COc1cc(O)c(C(CC(=O)N2CCCC(COc3ccc(F)cc3)C2)c2ccc3c(c2)OCO3)c(OC)c1 (stereo not given) | – | -6.39% |
| COc1cc(OC)c2c(c1)OC(=O)CC2c1ccc2c(c1)OCO2 (stereo not given) | – | -14.3% |
| COc1cc(O)c(C(CC(=O)N2CCCC(C)C2)c2ccc(OC)c(OC)c2)c(OC)c1 (stereo not given) | – | 13.1% |
| COc1cc(O)c(C(CC(=O)N2CCCC(C#N)C2)c2ccc3c(c2)OCO3)c(OC)c1 (stereo not given) | – | 25.1% |
| CCn1cc(C(=O)O)c(=O)c2cnc(N3CCN(C(=S)NC(=O)c4ccccc4)CC3)nc21 | 20.4 µM (active) | – |
| COc1cc(O)c(C(CC(=O)N2CCCC(C)C2)c2ccccc2OC)c(OC)c1 (stereo not given) | – | -19.2% |
| COc1cc(OC)c(C(CC(=O)N2CCCC(C)C2)c2ccc3c(c2)OCO3)c(OCc2ccccc2)c1 (stereo not given) | 12.9 µM (active) | – |
| CCOC(=O)C1CCN(CC(=O)Nc2cc(C)nn2-c2nc3ccccc3s2)CC1 | 22.9 µM (active) | – |
| COc1cc(O)c(C(CC(=O)N2CCCC(c3nc4ccccc4o3)C2)c2ccc3c(c2)OCO3)c(OC)c1 (stereo not given) | – | -23% |
| CCOc1ccc(-c2cc(CCCC(=O)NCc3cccnc3)no2)cc1 | 2.88 µM (active) | – |
| COc1cc(OC)c(C(CC(=O)N2CCCC(C)C2)c2ccc3c(c2)OCO3)c(OC)c1 (stereo not given) | 51.2 µM (active) | – |
| c1ccc(Cn2c(-c3ccccc3)c[n+]3c2SCCC3)cc1 | 45.7 µM (active) | – |
| CCOc1ncccc1C(=O)OCC(=O)Nc1ccc(-c2nc3ccc(C)cc3s2)cc1 | 2.57 µM (active) | – |
| COc1cc(O)c(C(CC(=O)N2CCOCC2)c2ccc3c(c2)OCO3)c(OC)c1 (stereo not given) | – | 21.6% |
| COc1cc(O)c(C(CC(=O)N2CCC(c3ccccc3)CC2)c2ccc3c(c2)OCO3)c(OC)c1 (stereo not given) | inactive | – |
| CC1CCCN(C(=O)CC(c2ccc3c(c2)OCO3)c2ccc3ccccc3c2O)C1 (stereo not given) | – | -13% |
| CC(C)(C(=O)Nc1nccs1)C(c1ccccc1)c1ccc(O)cc1 (stereo not given) | 36.3 µM (active) | – |
| C=C1Nc2c(-c3ccc(F)cc3)cnn2C(N)=C1c1ccccc1 | 0.288 µM (active) | – |
| CCCCNC(=O)CC(c1ccc2c(c1)OCO2)c1c(O)cc(OC)cc1OC (stereo not given) | – | -10.5% |
